According to PubChem BioAssay (NCATS):
“And” between values parts separate entries of the source, which are not always exact repeats. Identical values can stand only once. Records with an inconclusive call do not appear. Where a structure was tested more than once in an assay, its records may differ in their call. The source made the active and inactive calls. Unless noted, the call rests on the fitted dose curve; in most records, active means well fitted curve in the direction sought with a large enough effect; inconclusive means small, poorly fitted or top-dose-only effect, or another doubt; inactive means no such curve, though single readings can be large; an effect the other way counts as inactive or inconclusive.

Key:
[1] = target: Ubiquitin carboxyl-terminal hydrolase 2 (Homo sapiens) (UniProt O75604); experiment: qHTS Validation Assay for Inhibitors of Ubiquitin-specific Protease USP2a Using CHOP2 as the Reporter (AID 463106); further: potency means the concentration at half of the fitted maximal effect
How it was run: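 10nM USP2 core + cpd, 30min RT; add 25nM Ub-CHOP2/25nM substrate; 60min RT; FI 485/531nm. Buffer Tris pH 8.0, CaCl2, BME, CHAPS. Norm. to NEM = 100% inhibition; time-zero read flags fluorescent artifacts.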

[2] = target: Tumor susceptibility gene 101 protein (Homo sapiens) (UniProt Q99816); experiment: qHTS Validation Assay for Iinhibitors of HIV-1 Budding by Blocking the Interaction of PTAP/TSG101 (AID 485342; calls by dose curve)
How it was run: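 Tsg101 binding domain (10 uM) with FITC-labeled PTAP peptide (50 nM) in HEPES pH 7.5 buffer, 20 min at r.t. with compounds. Binding measured by fluorescence polarization.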

[3] = qHTS Validation Assay to Find Inhibitors of Chronic Active B-Cell Receptor Signaling (AID 485345; active means well fitted curve in the direction sought with a large enough effect in the main read-out, with a control signal flat, not every such curve was filed as active)
How it was run: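 Read-out: ratio of filter-corrected green (IkappaBalpha fusion) to red (native) luciferase signal in doxycycline-induced TMD8 cells after 4 h at 37C. Titration spanned 46 uM–3 nM; Data were normalised to basal cells and 10 uM MG-132 wells.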

[4] = target: Beta-2 adrenergic receptor (Homo sapiens) (UniProt P07550); experiment: qHTS validation assay of beta-arrestin-biased ligands of beta2-adrenergic receptor (AID 485366)
How it was run: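 Luminescence from a tTA-responsive luciferase, induced when recombinant beta-arrestin is recruited to recombinant beta2-AR, served as the agonism signal. Cells were exposed to compound for 18 hr at 37 degrees C; titrations spanned up to 46 microM.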

[5] = target: Thioredoxin reductase 1, cytoplasmic (Rattus norvegicus) (UniProt O89049); experiment: qHTS Assay for Substrates of Mammalian Selenoprotein Thioredoxin Reductase 1 (TrxR1) (AID 488772);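 further: NADPH fluorescence in the first read after selenite addition and not the 8 min delta; series mostly up to about 57 µM; a drop in NADPH fluorescence below the no-compound background marks a TrxR1 substrate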
How it was run: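 Quantitative HTS in Tris-HCl buffer at pH 7.5 with EDTA and Tween-20, using rat TrxR1, 400 uM NADPH and 400 uM selenite (final). A fall in initial NADPH fluorescence relative to background marked substrate behaviour.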

[6] = target: Thioredoxin reductase 1, cytoplasmic (Rattus norvegicus) (UniProt O89049); experiment: qHTS Assay for Inhibitors of Mammalian Selenoprotein Thioredoxin Reductase 1 (TrxR1) (AID 488773); settings: Potency: inhibition;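 further: drop in NADPH fluorescence over an 8 min run after selenite addition; series mostly up to about 57 µM; nearly all actives have a fitted effect of over 40% in size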
How it was run: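 Steps: enzyme (90 nM) plus NADPH (400 uM final), 5 min at ~22 deg C; compound added, 15 min; selenite (400 uM final) added; fluorescence followed for 8 min. Concentration-response curves derived from the normalized delta values.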

[7] = target: Flap endonuclease 1 (Homo sapiens) (UniProt P39748); experiment: qHTS Validation Assay for the Inhibitors of Human Flap endonuclease 1 (FEN1) (AID 488816); further: potency means the concentration at half of the fitted maximal effect
How it was run: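 Readings taken at 0 and 15 min after starting the reaction with 50 nM (final) substrate supplied the signal. Compounds had first sat with 10 nM FEN1 reagent for 15 min at room temperature. Values come from Hill-equation concentration-response fits.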

[8] = target: M-phase phosphoprotein 8 (Homo sapiens) (UniProt Q99549); experiment: qHTS Validation Assay for Inhibitors for MPP8 Chromodomain Interactions with Methylated Histone Tails (AID 488949); further: nearly all actives have a fitted effect of over 55% in size; further: potency means the concentration at half of the fitted maximal effect
How it was run: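 MPP8 (50 nM) was pre-bound to 50 nM biotinylated H3(1-18)K9me3 peptide in PBS pH 7.4 with 0.01% Tween-20. Compounds were then added for 30 min at room temperature, and complex disruption was read by AlphaScreen with streptavidin donor and nickel-chelate acceptor beads.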

[9] = target: Methanococcus maripaludis chaperonin (MmCpn) (UniProt Q6LX38); experiment: High-Throughput Screening for Modulators of Cytosolic Chaperonin Activity: MmCpn Primary Screen (AID 488978);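 further: 50 nM MmCpn enzyme hydrolysing 30 µM ATP at 37 °C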
How it was run: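 MmCpn at 50 nM final was preincubated 5 min at RT with compound. ATP was then added at 30 uM final for 10 min at 37 C. ADP formed was detected by Transcreener HTRF (665/590 nm).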

[10] = target: Transient receptor potential cation channel subfamily V member 1 (Homo sapiens) (UniProt Q8NER1); experiment: HTS Assay for Compounds that Act as Enhancers of the Vanilloid Receptor 1 (AID 488979)
How it was run: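 Calcium influx kinetics via Fluo-8 (480/520 nm) in TRPV1-expressing cells, 2000/well cultured overnight at 35.5C. Compound-alone read 3 min (agonist phase), followed by EC20 capsaicin challenge for 2 min (enhancer phase).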

[11] = target: D(1A) dopamine receptor (Homo sapiens) (UniProt P21728); experiment: HTS Assay for Allosteric Agonists of the Human D1 Dopamine Receptor: Primary Screen for Potentiators (AID 488982)
How it was run: (§1)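 Calcium flux in an inducible, force-coupled HEK293 Trex D1 line (overnight at 30 C): agonist mode is the 180 s kinetic read after compound; potentiator mode is the following 180 s read after dopamine at EC20.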

[12] = target: D(1A) dopamine receptor (Homo sapiens) (UniProt P21728); experiment: HTS Assay for Allosteric Agonists of the Human D1 Dopamine Receptor: Primary Screen for Agonists (AID 488981)
How it was run: as §1

[13] = target: D(1A) dopamine receptor (Homo sapiens) (UniProt P21728); experiment: HTS Assay for Allosteric Agonists of the Human D1 Dopamine Receptor: Primary Screen for Antagonists (AID 488983);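 further: calcium flux response to an EC80 dopamine challenge measured with no-wash dye; nearly all actives have a fitted effect of over 65% in size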; further: potency means the concentration at half of the fitted maximal effect
How it was run: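 Tetracycline-induced HEK293 T-REx cells expressing force-coupled D1 were plated overnight at 30 C, dye-loaded for calcium, and read kinetically. Compounds were pinned in, then an EC80 dopamine challenge followed after 180 s to reveal antagonism.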

[14] = Quantitative high throughput screen for delayed death inhibitors of the malarial parasite plastid, 96 hour incubation (AID 488745); further: series mostly up to about 29 µM; nearly all actives have a fitted effect of over 70% in size
How it was run: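 P. falciparum carrying an integrated firefly luciferase reporter, grown in erythrocytes (2% hematocrit, 0.1% parasitemia final) in RPMI 1640/0.5% Albumax, was exposed to compound for 96 h (two generations) at 37 C, 5% CO2. Luminescence decrease indicated growth inhibition.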

[15] = Quantitative high throughput screen for delayed death inhibitors of the malarial parasite plastid, 48 hour incubation (AID 488752); further: nearly all actives have a fitted effect of over 65% in size
How it was run: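 Erythrocytes infected with P. falciparum carrying an integrated firefly luciferase reporter (2% hematocrit, 0.1% parasitemia final) were exposed to compounds in RPMI 1640/0.5% Albumax for 48 h at 37 C, 5% CO2. Growth inhibition was scored as reduced luminescence.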

[16] = target: Thyrotropin receptor (Homo sapiens) (UniProt P16473); experiment: qHTS Assay for Antagonists of the Thyroid Stimulating Hormone Receptor (AID 488980); further: series mostly up to about 58 µM
How it was run: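 TSHR-transfected HEK293 cells (2000/well) in HEPES-buffered HBSS with 70 uM RO 20-1724 were stimulated with 4 nM TSH (EC80, final) in the presence of compound. cAMP was measured by HTRF competition after lysis and 30 min at RT.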

[17] = target: ATP-dependent 6-phosphofructokinase (Trypanosoma brucei brucei) (UniProt O15648); experiment: qHTS Validation Assay to Find Inhibitors of T. brucei phosphofructokinase (AID 485368); further: potency means the concentration at half of the fitted maximal effect
How it was run: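 Activity was normalized between 1x (1.25 nM) PFK wells as no inhibition and enzyme-free wells as full inhibition, from luminescence after ADP-Glo detection of ADP made from 0.5 mM F6P and 0.1 mM ATP over 45 min.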

[18] = target: Chromobox protein homolog 1 (Homo sapiens) (UniProt P83916); experiment: qHTS Validation Assay for Inhibitors of HP1-beta Chromodomain Interactions with Methylated Histone Tails (AID 488953); further: nearly all actives have a fitted effect of over 50% in size; further: potency means the concentration at half of the fitted maximal effect
How it was run: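 HP1-beta (50 nM) was preincubated 30 min at room temperature with biotinylated H3(1-18)K9me3 peptide (50 nM) in PBS pH 7.4, 0.01% Tween-20, then with compounds 30 min. AlphaScreen signal was read after streptavidin donor/nickel chelate acceptor beads (10 ug/mL final).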

[19] = target: DNA polymerase III PolC-type (Bacillus subtilis (strain 168)) (UniProt P13267); experiment: qHTS Validation Assay for the Inhibitors of DNA Replication in Gram-Positive Bacteria (AID 485295);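 further: PicoGreen fluorescence of double-stranded DNA made on primed circular M13 template; series mostly up to about 57 µM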
How it was run: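 Reconstituted B. subtilis Pol III holoenzyme (PolC, beta clamp, SSB, primase) preincubated with compound, then M13Gori single-stranded circular template with dNTPs/NTPs added; room temperature reaction. Stopped with EDTA/PicoGreen; dsDNA fluorescence read, EDTA as full-inhibition control.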

Measured: Potency

Sequence of Flap endonuclease 1 (Homo sapiens) (P39748 whole entry, looked up): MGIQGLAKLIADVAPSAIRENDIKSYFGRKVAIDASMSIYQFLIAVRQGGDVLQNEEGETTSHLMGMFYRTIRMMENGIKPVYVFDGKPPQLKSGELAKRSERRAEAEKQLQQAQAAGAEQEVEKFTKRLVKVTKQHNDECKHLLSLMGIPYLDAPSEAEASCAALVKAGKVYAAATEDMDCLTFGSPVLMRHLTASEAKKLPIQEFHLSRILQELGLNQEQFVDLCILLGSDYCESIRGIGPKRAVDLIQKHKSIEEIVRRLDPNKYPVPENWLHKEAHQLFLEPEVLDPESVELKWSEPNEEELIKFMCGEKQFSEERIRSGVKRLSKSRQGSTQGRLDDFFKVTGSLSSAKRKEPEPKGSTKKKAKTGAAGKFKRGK
Sequence of Chromobox protein homolog 1 (Homo sapiens) (P83916 whole entry, looked up): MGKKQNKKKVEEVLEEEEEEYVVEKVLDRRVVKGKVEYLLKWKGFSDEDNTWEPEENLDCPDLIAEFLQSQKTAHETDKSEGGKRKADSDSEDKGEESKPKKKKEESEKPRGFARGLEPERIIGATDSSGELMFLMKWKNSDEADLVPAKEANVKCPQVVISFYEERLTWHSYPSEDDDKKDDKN
Sequence of Thioredoxin reductase 1, cytoplasmic (Rattus norvegicus) (O89049 whole entry, looked up): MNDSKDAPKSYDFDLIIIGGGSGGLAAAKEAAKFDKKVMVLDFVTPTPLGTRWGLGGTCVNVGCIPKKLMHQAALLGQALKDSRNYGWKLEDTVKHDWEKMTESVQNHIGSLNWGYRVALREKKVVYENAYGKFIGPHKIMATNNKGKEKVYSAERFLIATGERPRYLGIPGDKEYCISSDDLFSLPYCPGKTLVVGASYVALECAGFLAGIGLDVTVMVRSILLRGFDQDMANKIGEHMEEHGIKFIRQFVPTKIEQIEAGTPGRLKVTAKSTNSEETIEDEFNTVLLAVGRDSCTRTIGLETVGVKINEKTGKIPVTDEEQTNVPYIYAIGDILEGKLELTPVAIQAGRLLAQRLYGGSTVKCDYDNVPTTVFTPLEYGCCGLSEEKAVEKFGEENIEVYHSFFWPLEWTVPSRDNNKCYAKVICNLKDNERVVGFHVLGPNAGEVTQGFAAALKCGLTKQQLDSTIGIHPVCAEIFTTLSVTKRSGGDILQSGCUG
Sequence of Transient receptor potential cation channel subfamily V member 1 (Homo sapiens) (Q8NER1 whole entry, looked up): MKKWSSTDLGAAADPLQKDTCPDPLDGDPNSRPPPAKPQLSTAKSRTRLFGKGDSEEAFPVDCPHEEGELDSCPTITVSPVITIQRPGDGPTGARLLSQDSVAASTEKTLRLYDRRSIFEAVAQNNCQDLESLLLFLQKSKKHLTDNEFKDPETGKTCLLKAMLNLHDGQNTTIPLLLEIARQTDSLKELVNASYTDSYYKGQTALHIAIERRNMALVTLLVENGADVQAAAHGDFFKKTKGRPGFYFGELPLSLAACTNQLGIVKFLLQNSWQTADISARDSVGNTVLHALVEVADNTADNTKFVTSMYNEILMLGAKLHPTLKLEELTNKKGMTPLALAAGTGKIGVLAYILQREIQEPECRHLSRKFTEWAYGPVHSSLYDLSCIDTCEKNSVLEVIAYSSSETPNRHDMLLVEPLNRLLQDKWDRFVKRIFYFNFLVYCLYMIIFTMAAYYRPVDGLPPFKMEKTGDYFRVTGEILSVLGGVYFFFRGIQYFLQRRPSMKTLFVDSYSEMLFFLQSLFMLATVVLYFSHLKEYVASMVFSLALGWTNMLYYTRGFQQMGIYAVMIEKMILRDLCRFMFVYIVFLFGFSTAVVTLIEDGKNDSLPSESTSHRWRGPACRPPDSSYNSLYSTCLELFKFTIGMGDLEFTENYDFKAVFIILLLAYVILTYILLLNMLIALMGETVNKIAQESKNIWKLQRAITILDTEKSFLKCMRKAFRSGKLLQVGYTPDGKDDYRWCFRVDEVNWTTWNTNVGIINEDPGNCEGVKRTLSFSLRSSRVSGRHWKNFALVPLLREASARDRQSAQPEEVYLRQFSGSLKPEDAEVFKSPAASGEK
Sequence of Methanococcus maripaludis chaperonin (MmCpn) (Q6LX38 1-543): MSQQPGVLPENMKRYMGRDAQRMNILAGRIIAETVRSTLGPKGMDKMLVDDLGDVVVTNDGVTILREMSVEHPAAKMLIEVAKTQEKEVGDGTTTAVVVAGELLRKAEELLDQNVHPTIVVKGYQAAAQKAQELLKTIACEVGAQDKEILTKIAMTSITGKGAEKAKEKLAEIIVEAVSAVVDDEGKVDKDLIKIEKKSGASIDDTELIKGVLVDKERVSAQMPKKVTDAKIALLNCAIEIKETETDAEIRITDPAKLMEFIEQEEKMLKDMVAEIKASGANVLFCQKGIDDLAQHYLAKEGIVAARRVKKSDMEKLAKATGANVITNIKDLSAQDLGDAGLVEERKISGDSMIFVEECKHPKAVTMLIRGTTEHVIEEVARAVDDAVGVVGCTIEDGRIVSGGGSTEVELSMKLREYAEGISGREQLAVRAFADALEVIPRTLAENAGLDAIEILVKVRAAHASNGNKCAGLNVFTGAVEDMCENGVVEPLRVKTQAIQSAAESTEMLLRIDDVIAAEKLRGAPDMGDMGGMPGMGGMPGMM
Sequence of Tumor susceptibility gene 101 protein (Homo sapiens) (Q99816 whole entry, looked up, the tested form may be a part): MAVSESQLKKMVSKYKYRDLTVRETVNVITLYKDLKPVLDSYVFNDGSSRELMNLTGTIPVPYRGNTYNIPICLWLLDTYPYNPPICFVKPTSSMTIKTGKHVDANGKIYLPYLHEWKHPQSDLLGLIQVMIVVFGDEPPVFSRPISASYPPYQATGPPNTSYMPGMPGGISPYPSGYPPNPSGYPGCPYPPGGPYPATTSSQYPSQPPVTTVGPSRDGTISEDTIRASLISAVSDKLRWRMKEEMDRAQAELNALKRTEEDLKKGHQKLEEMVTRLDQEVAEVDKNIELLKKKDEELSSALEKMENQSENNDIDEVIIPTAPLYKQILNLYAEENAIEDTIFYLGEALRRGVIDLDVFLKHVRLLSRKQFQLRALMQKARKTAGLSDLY
Sequence of ATP-dependent 6-phosphofructokinase (Trypanosoma brucei brucei) (O15648 whole entry, looked up): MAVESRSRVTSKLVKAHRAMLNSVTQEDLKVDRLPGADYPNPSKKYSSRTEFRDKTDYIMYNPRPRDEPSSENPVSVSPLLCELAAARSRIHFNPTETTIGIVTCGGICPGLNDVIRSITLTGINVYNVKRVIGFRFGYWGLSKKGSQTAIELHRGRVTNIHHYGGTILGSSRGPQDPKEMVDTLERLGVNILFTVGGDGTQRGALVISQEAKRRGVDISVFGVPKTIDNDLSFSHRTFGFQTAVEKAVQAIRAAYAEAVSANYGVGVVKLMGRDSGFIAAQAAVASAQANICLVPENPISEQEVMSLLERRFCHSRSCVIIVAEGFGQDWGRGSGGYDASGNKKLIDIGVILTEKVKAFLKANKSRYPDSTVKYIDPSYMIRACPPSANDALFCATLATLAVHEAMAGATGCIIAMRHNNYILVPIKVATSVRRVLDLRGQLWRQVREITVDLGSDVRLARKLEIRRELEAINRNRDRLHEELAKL
Sequence of Beta-2 adrenergic receptor (Homo sapiens) (P07550 whole entry, looked up): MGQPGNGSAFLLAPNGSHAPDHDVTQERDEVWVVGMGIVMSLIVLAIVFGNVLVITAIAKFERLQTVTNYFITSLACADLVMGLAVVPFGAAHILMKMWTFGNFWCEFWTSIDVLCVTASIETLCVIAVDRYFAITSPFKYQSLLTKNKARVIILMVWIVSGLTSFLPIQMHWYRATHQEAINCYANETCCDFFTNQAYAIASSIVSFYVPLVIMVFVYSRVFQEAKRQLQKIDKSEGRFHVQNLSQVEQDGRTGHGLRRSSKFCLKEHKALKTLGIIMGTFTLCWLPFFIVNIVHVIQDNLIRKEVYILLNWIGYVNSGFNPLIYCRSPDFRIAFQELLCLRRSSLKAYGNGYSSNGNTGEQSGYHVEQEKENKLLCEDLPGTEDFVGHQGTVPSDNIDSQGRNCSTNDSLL
Sequence of Thyrotropin receptor (Homo sapiens) (P16473 whole entry, looked up): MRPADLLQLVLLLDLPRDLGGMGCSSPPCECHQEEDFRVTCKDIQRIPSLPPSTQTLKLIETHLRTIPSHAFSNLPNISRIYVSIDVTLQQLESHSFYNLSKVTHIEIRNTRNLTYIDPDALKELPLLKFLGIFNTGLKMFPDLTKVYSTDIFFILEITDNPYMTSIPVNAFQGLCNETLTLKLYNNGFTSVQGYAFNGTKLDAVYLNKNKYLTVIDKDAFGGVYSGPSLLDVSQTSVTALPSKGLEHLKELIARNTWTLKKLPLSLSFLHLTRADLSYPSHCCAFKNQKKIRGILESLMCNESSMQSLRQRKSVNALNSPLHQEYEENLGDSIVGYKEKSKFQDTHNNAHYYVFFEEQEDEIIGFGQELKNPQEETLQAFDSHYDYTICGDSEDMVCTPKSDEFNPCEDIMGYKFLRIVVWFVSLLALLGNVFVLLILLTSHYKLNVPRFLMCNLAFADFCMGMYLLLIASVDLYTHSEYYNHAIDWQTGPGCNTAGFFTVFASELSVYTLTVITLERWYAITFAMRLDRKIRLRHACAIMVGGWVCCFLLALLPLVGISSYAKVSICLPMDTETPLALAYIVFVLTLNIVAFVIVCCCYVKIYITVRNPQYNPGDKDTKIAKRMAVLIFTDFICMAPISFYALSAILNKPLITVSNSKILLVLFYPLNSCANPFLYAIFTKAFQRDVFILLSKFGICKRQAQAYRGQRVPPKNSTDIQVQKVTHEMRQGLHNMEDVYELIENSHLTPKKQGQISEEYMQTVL
Sequence of D(1A) dopamine receptor (Homo sapiens) (P21728 whole entry, looked up): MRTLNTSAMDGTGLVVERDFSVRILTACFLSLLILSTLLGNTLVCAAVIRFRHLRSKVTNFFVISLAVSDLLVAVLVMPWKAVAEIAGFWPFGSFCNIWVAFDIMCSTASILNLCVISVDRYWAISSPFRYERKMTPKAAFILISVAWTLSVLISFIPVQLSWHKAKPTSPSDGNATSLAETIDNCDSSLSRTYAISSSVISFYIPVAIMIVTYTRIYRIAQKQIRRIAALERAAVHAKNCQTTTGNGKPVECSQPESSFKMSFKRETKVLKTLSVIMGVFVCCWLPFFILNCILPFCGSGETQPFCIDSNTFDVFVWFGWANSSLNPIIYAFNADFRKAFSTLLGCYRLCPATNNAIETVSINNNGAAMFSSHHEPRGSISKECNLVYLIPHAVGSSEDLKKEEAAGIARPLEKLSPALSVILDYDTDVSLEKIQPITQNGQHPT

CCCn1c(=O)c2[nH]c(-c3ccc(OCC(=O)NCCN)cc3)nc2n(CCC)c1=O
not listed: [12] | [13] | [14] | [15] | [16] | [17] | [18] | [19]
inactive: all other assays above

CN(C)CCCO[C@@H]1[C@H]2OC(C)(C)O[C@H]2O[C@@H]1[C@H](O)CO
not listed: [10] | [11] | [14] | [15] | [16] | [17] | [18] | [19]
inactive: all other assays above

C=CC(N)CCC(=O)O (centres undefined)
not listed: [11] | [12] | [17] | [18] | [19]
inactive: all other assays above

C[N+]1(C)CCC(OC(=O)C(c2ccccc2)c2ccccc2)CC1
not listed: [7] | [8] | [10] | [11] | [14] | [15] | [16] | [19]
inactive: all other assays above

O=C1NC(=O)/C(=C/c2ccc(-c3ccc(F)cc3O)o2)S1
active: [7] 26.7 µM | [18] 39.8 µM
inactive: [1] | [19] | [2] | [4] | [5] | [9] | [11]

N#C/C(=C\c1ccc(O)c(O)c1)C(=O)c1ccc(O)c(O)c1
active: [1] 1.17 µM | [17] 0.675 µM | [8] 1.41 µM and 2.99 µM | [18] 0.501 µM
not listed: [6] | [7] | [14] | [16] | [19]
inactive: all other assays above

NO
not listed: [14] | [16] | [17] | [18] | [19]
inactive: all other assays above

CO/S(=N\S(=O)(=O)c1ccc(Cl)cc1)c1ccc([N+](=O)[O-])cc1 (centres undefined)
inactive: [1] | [2] | [3] | [4] | [5] | [6] | [7] | [8] | [9] | [11]

O=C1/C(=C/c2ccsc2)CC/C1=C\c1cccs1
not listed: [3] | [10] | [11] | [14] | [15] | [16] | [17] | [18]
inactive: all other assays above

O=C(O)CC[C@@H](C(=O)O)N1C(=O)c2ccccc2C1=O
not listed: [11] | [14] | [16] | [17] | [18] | [19]
inactive: all other assays above

NCCSSCCN
79.4 µM (active) and inactive: [8]
active: [18] 50.1 µM
not listed: [5] | [7] | [13] | [14] | [19]
inactive: all other assays above

c1ccc(-c2ccccn2)nc1
not listed: [12] | [14] | [17] | [19]
inactive: all other assays above

Nc1ncnc2c1ncn2[C@@H]1O[C@H](COP(=O)(O)CP(=O)(O)OP(=O)(O)O)[C@@H](O)[C@H]1O
not listed: [7] | [8] | [10] | [14] | [15] | [16] | [19]
inactive: all other assays above

Cc1cc2c(cc1Cl)N(C(=O)Nc1ccc(Oc3cccnc3C)nc1)CC2
active: [18] 44.7 µM | [13] 14.1 µM
not listed: [3] | [7] | [10] | [14] | [15] | [16] | [17]
inactive: all other assays above

CC1(C)CCC=[N+]1[O-]
not listed: [13] | [14] | [17] | [19]
inactive: all other assays above

C[C@@H](NC(=O)/C(C#N)=C/c1ccc(O)c(O)c1)c1ccccc1
active: [8] 10 µM | [18] 8.91 µM
not listed: [3] | [5] | [11] | [14] | [15] | [17]
inactive: all other assays above
